The results in this text go back to PubChem BioAssay (Tox21).

Assay [1] in a line: qHTS assay to identify small molecule antagonists of the glucocorticoid receptor (GR) signaling pathway - cell viability counter screen (AID 720693). Also: nearly all actives have a fitted effect of over 55% in size. Conditions: GR-bla HeLa viability, CellTiter-Glo luminescence, 18 h, with 5 nM dexamethasone present; series mostly up to 58.5 µM.
Assay [2] is described as follows: qHTS assay for identifying genotoxic compounds that show differential cytotoxicity against isogenic chicken DT40 cell lines with known DNA damage response pathways - Rev3 mutant cell line (AID 743014). Also: nearly all actives have a fitted effect of over 55% in size. Also: potency is read from the fitted curve at half-maximal effect. Conditions: chicken DT40 Rev3-/- viability, CellTiter-Glo, 40 h; series mostly up to 68.4 µM.
Assay [3] is described as follows: qHTS assay for identifying genotoxic compounds that show differential cytotoxicity against isogenic chicken DT40 cell lines with known DNA damage response pathways - Rad54/Ku70 mutant cell line (AID 743015). Also: nearly all actives have a fitted effect of over 60% in size. Also: potency is read from the fitted curve at half-maximal effect. Conditions: DT40 Rad54/Ku70 mutant viability, CellTiter-Glo, 40 h; series mostly up to 66.8 µM. In general terms: Quantitative high-throughput screening tests each substance at several concentrations.

The target in assay [4] is Androgen receptor (Homo sapiens) (UniProt P10275). Nature of the assay: qHTS assay to identify small molecule antagonists of the androgen receptor (AR) signaling pathway (AID 743035; active = well fitted inhibition curve with a large enough effect in the signal ratio in the repeat runs, not every such curve was filed as active; the % refers to the signal ratio). Conditions: HEK293 AR-UAS-bla, R1881-stimulated, beta-lactamase FRET, 16 h; series mostly up to 58.5 µM. In short, it runs like this:
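In this cell-based reporter screen, compounds were tested in concentration series against R1881-activated HEK293 cells expressing beta-lactamase under UAS control; after 16 h at 37C, FRET substrate was added and fluorescence read 2 h later.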

Assay [5] has the same target. Put plainly: qHTS assay to identify small molecule agonists of the androgen receptor (AR) signaling pathway (AID 743036; active = well fitted activation curve with a large enough effect in the signal ratio in the repeat runs, with a control signal flat, not every such curve was filed as active; the % refers to the signal ratio). Conditions: HEK293 AR-UAS-bla GripTite, beta-lactamase FRET ratio, 16 h; series mostly up to 62.4 µM. In outline: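 Fluorescence from a beta-lactamase FRET substrate served as read-out in AR-UAS-bla GripTite HEK293 cells. Cells were treated with DMSO-dissolved compounds for 16 h at 37C, then with LiveBLAzer B/G substrate for 2 h at room temperature.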

Assay [6] shares this target. Put plainly: qHTS assay to identify small molecule agonists of the androgen receptor (AR) signaling pathway using the MDA cell line (AID 743040; also: nearly all actives have a fitted effect of over 20% in size). Conditions: MDA-kb2 AR-luc cells, MMTV luciferase, 16 h; series mostly up to 70.3 µM. In outline:
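Luciferase read-out, ONE-Glo, 30 min RT. Cells: MDA-kb2 AR-luc, MMTV promoter with AR and GR response elements. Compound exposure 16 h, 37C, 0% CO2, after 5 h pre-incubation. qHTS agonist mode.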

The target is the same in assay [7]. Nature of the assay: qHTS assay to identify small molecule antagonists of the androgen receptor (AR) signaling pathway using the MDA cell line (AID 743042; also: nearly all actives have a fitted effect of over 55% in size). The conditions noted are these: MDA-kb2 AR-luc, MMTV luciferase, R1881 antagonist, 16 h; series mostly up to 70.3 µM. In short, it runs like this: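 MDA-kb2 breast carcinoma cells carrying MMTV-luciferase (AR/GR responsive) were co-treated with compounds and the agonist R1881 for 16 h at 37C. Inhibition read as ONE-Glo luminescence; CellTiter-Fluor fluorescence measured in parallel for cytotoxicity.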

A short description of assay [8]: qHTS assay to identify small molecule antagonists of the androgen receptor (AR) signaling pathway using the MDA cell line - cell viability counter screen (AID 743041; also: nearly all actives have a fitted effect of over 45% in size). Conditions: MDA-kb2 viability, CellTiter-Fluor, 16 h, cells co-treated with R1881 androgen agonist; series mostly up to 70.3 µM. In short, it runs like this: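 Cytotoxicity counter screen: MDA-kb2 AR-luc cells, compound + R1881, 16 h, 37C, 0% CO2; CellTiter-Fluor added at 15.5 h, fluorescence read after 30 min.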

Assay [9] is described as follows: qHTS assay to identify small molecule antagonists of the androgen receptor (AR) signaling pathway - cell viability counter screen (AID 743033; also: nearly all actives have a fitted effect of over 45% in size). Conditions: AR-bla HEK293 viability, CellTiter-Glo luminescence, 16 h; series mostly up to 58.5 µM.
The nature of assay [10]: qHTS assay for identifying genotoxic compounds that show differential cytotoxicity against isogenic chicken DT40 cell lines with known DNA damage response pathways - wild type cell line (AID 743012). Also: nearly all actives have a fitted effect of over 60% in size. Also: potency is read from the fitted curve at half-maximal effect. Conditions: DT40 wild type chicken cells viability, CellTiter-Glo, 40 h; series mostly up to 68.4 µM. In outline:
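300 wt DT40 cells/well; cpd (DMSO) pintool-transferred after ~0.5 h at 37 C/5% CO2; 40 h incubation; CellTiter-Glo added, 30 min RT; luminescence read.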

Values without a mark were called inactive. Results filed as inconclusive are left out. Activity calls are given as the source filed them. Unless noted, calls follow the shape of the dose curve; as a rule, active = well fitted curve in the direction sought with a large enough effect in the repeat runs; inconclusive = weak or mixed curves; inactive = no such curve, though single readings can be large; an effect the other way counts as inactive or inconclusive.
% is scaled to controls: 0 for no effect and ±100 for the full control effect.

Chain of Androgen receptor (Homo sapiens) (P10275 whole entry, looked up): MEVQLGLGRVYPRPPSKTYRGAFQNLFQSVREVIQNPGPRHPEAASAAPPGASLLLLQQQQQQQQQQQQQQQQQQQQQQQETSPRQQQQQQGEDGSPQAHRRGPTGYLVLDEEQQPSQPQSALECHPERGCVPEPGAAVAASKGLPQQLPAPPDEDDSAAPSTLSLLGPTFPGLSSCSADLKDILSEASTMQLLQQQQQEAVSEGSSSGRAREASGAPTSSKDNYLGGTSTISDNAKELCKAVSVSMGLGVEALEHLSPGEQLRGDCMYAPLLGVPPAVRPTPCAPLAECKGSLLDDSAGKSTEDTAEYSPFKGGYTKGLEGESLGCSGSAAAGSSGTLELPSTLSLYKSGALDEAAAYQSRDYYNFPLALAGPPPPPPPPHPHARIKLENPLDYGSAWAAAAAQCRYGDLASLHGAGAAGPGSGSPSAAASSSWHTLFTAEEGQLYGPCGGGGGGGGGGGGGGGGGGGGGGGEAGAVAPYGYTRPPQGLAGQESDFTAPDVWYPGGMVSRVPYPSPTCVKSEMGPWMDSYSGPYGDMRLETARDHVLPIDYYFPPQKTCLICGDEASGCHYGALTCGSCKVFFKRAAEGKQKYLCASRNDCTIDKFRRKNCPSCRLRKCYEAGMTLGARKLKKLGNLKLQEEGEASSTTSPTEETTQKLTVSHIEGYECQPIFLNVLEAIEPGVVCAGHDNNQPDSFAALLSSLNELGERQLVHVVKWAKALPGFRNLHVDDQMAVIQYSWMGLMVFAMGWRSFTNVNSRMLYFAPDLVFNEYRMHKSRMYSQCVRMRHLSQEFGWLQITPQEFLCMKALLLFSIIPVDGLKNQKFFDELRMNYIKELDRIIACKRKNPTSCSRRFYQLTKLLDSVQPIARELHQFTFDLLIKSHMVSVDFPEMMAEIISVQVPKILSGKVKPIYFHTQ

Turning to `CC(C)c1ccccc1`, the compound was classed as inactive in [1], in [5] and in assay [7]. Moreover, the Potency result in [2], in [3], in [4] and in assay [6] was “inactive” in each case.
Turning to `C1CCOC1`, the outcome in assay [1] was inactive. Moreover, in assay [8], the Potency result is “inactive”.
Regarding `CC(C)Nc1nc(N)nc(Cl)n1`, the outcome in assay [1] and in assay [9] was inactive. Moreover, the Potency result in assay [2], in assay [3] and in [8] was “inactive” each time.
Turning to `Nc1ccc2ccccc2c1S(=O)(=O)O`, the Potency result in [10], in [2], in assay [3] and in assay [8] was “inactive” in each case.
Consider `Cc1cc2c(s1)Nc1ccccc1N=C2N1CCN(C)CC1`, for which the call in assay [1] and in assay [9] was inactive. Moreover, in [8], the Potency result was “inactive”.
As to `CCN(CC)CCOc1ccc(Cc2ccccc2)cc1`, the Potency in assay [10] is 0.473 µM (active); in [2], 0.188 µM (active); in assay [3] it was 0.376 µM (active).
As for `COC(=O)c1ccc2cc(C(=O)OC)ccc2c1`, the compound was called inactive in assay [1] and in [9]. Moreover, the Potency entry in assay [2], in assay [3] and in assay [8] was “inactive” each time.
Turning to `CN(C)CCOc1ccccc1Cc1ccccc1`, the compound was classed as inactive in assay [1] and in assay [9]. Besides, the Potency result in assay [2] and in assay [8] was “inactive” each time.
On to `CC(C)(C)c1cccc(O)c1`, for which the result in [1], in [5] and in assay [7] was inactive. Besides, the Potency in [2] was 61.1 µM (active). In addition, the Potency result in [4], in [6] and in [8] was “inactive” in each case.
As for `O=C1CCN(c2ccccc2)N1`, the compound was called inactive in assay [1], in assay [9], in [5] and in assay [7]. Moreover, the Potency in [2] was 68.8 µM (active). Further, the Potency entry in assay [4], in [6] and in assay [8] was “inactive” throughout.
Consider `CCOC(=O)CS`, for which the call in [1] was inactive. Moreover, the Potency entry in [8] was “inactive”.
For `CN1C(=O)CC(c2ccccc2)C1=O` (stereo not given), the compound was called inactive in [1] and in assay [9]. Also, the Potency result in [2] and in [8] was “inactive” throughout.
As for `O=C(O)[C@@H]1CSCN1`, the outcome in [1] and in assay [9] was inactive. In addition, the Potency entry in assay [2], in assay [3] and in assay [8] was “inactive” throughout.
For the compound `CCOc1ccc(NS(=O)(=O)c2ccc(N)cc2)nn1`, the Potency entry in assay [10], in [2], in assay [3] and in assay [8] was “inactive” each time. Moreover, the result in [9] was inactive.
Regarding `ICCc1ccccc1`, the compound was classed as inactive in [1] and in assay [9]. Moreover, the Potency entry in assay [8] is “inactive”.
Take `OCc1c2ccccc2cc2ccccc12`: the compound was classed as inactive in assay [1] and in assay [9]. The Potency result in assay [8] was “inactive”.
`COC(=O)N[C@H](C(=O)N[C@@H](Cc1ccccc1)[C@@H](O)CN(Cc1ccc(-c2ccccn2)cc1)NC(=O)[C@@H](NC(=O)OC)C(C)(C)C)C(C)(C)C`: the compound was classed as inactive in assay [1]. Moreover, in [8], the Potency result is “inactive”.
With `CCC(=O)O[C@]1(C(=O)SCF)[C@H](C)C[C@H]2[C@@H]3C[C@H](F)C4=CC(=O)C=C[C@]4(C)[C@@]3(F)[C@@H](O)C[C@@]21C`, the compound was classed as inactive in [1] and in [9]. In addition, the Potency entry in assay [2] and in [8] was “inactive” throughout.
With `Oc1ccccc1C=NCc1ccccc1`, the result in assay [1] and in assay [9] was inactive. The Potency entry in [2] and in assay [8] was “inactive” in each case.
For the compound `CC(C)(C)c1ccc(OC(=O)c2ccccc2O)cc1`, the outcome in [1] and in assay [9] was inactive. Besides, the Potency entry in assay [3] and in [8] was “inactive” in each case.
Regarding `COc1cc(N)c(Cl)cc1C(=O)NC1CCN(Cc2ccccc2)CC1`, the compound was classed as inactive in [1]. Further, in assay [8], the Potency entry was “inactive”.
Take `CN1CCN(c2c(F)cc3c(=O)c(C(=O)O)cn(CCF)c3c2F)CC1`: the outcome in [1] and in assay [9] was inactive. For the same compound, the Potency result in [8] was “inactive”.
Take `CN(CCCN1c2ccccc2CCc2ccccc21)CC(=O)c1ccc(Cl)cc1`: the Potency was 9.44 µM (active) in [10], 13.3 µM (active) in assay [2] and 13.3 µM (active) in assay [3].
For `CCOC(=O)COc1ccc2c(c1)CC(NCC(O)c1cccc(Cl)c1)CC2` (stereo not given), the Potency in [10] and in assay [2] was 54.9 µM (active) in each case. The Potency entry in [8] was “inactive”.
As for `CN(C)CC[C@@H](c1ccc(Cl)cc1)c1ccccn1`, the compound was classed as inactive in assay [1] and in assay [9]. In addition, the Potency result in [2], in assay [3] and in assay [8] was “inactive” throughout.
Take `CO[Si](C)(C)OC`: the result in assay [1] and in assay [9] was inactive. Moreover, in assay [8], the Potency result is “inactive”.
On to `CCN(CC)CCNC(=O)COc1ccc(Cl)cc1`, for which the call in assay [1] and in assay [9] was inactive. The Potency entry in [2] and in assay [8] was “inactive” in each case.
Take `NC(Cc1ccc(F)cc1)C(=O)O` (stereo not given): the viability change, negative = cytotoxic was -1.1% [at 7.04 µM] in assay [1] and -1.4% [at 8.47 µM] in assay [8]. Moreover, the Potency in [3] is 1.87 µM (active). In addition, in assay [9], the activity change, negative = cytotoxicity was -0.148% [at 7.04 µM].
With `O=C(C(Cl)Cl)N1CCOC12CCCCC2`, the Potency in assay [2] is 6.86 µM (active). In assay [9], the compound was called inactive.
On to `COc1cc2c(cc1N)oc1ccccc12`, for which the result in assay [1] and in assay [9] was inactive. Besides, in [3], the Potency is 62.4 µM (active). The Potency entry in assay [8] was “inactive”.
For the compound `O=C1N(c2ccccc2)c2ccccc2C1(Cc1ccncc1)Cc1ccncc1`, the compound was called inactive in assay [1] and in [9]. Also, the Potency result in assay [8] was “inactive”.
